esBAF inh: blocks esBAF chromatin remodeling in mouse ES cells. 2% of 350,000 active. reporter increase, % at 12.5 µM. AID 602393. Bmi1-luciferase knock-in reporter, 24 h; 100% = twice the neutral-well signal; in the data active = activation above about 40%; inconclusive = no clear call, values can overlap the other calls;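 also: 0% = median of the plate's neutral control wells and 100% = double that signal; a rise in the Bmi1 reporter signal indicates esBAF inhibition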
SMARCA2 activ: SMARCA2 function activation, primary screen | MG213 cells, MMTV-luciferase reporter, dexamethasone, overnight | activation, % at 9.1 µM | 1% of 370,000 active | AID 652017; in the data active = activation above about 7.8%;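 also: 0% = vehicle wells and 100% = reference activator wells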
HSF-1 act: increases HSF-1 driven luciferase reporter signal. 1.7% of 300,000 active. activation, % at 9 µM. NIH3T3-HGL HSF-1 luciferase reporter, MG132, 8 h; 100% = twice DMSO control signal. AID 504408;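 active = mean replicate activation of at least 50% with a set share of replicates each reaching 50%; inconclusive = only one of those two conditions met; inactive = mean below 50% and too few replicates reaching it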;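 also: 0% = median of the neutral control wells and 100% = twice that signal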
Wnt bcat act: Wnt/beta-catenin pathway activation. Wnt/beta-catenin reporter cell assay, activator, plate reader. activation, % at 9.35 µM. 1.2% of 300,000 active; in the data active = activation above about 30%, passing the limit was not always enough; inconclusive = no clear call, values can overlap the other calls;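 also: 0% = neutral control wells and 100% = positive control wells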
HSF1 inh: HSF1 inhibition; 0.77% of 300,000 active; activity change, negative = inhibition, % at 7.5 µM (by protocol); NIH3T3-HGL HSE-luciferase, MG132-induced, luminescence 8 h; active compounds read low;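 active = more than half of replicate wells show activity change below -50%, luminescence cut by over half; inconclusive = some wells, but at most half, below -50%; inactive = no replicate well below -50%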;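 also: luciferase reports HSF-1 transcriptional activity via heat shock element; 0% = median of DMSO wells and -100% = zero luminescence signal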
MITF TRPM1 HTS: increases MITF-driven TRPM1 promoter luciferase signal | SK-MEL-5 TRPM1-promoter luciferase, 24 h; % of positive control, neutral wells = 0 | activation, % at 12.5 µM | 0.75% of 300,000 active;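 active = mean activation of at least 80% with every replicate also reaching 80%; inconclusive = mean reaches 80% but some replicate falls short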;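 also: 0% = neutral control wells and 100% = parthenolide positive control wells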
SMARCA2 act conf: SMARCA2 activation, confirmation screen; 30% of 3,500 active; activation, % at 9.1 µM; MG213 cells, MMTV-luciferase with dexamethasone, luminescence, overnight; MG213 cells expressing E1A, Rb sequestered; DMSO wells 0%, reference activator 100%; shares compounds with SMARCA2 activ;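 active = activation above its plate's cutoff, the mean activation of tested wells plus 3 SD, cut at about 7.9% in these data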
VP16 Luc act: GAL4-VP16 reporter activation counter-screen | activation, % at 9.1 µM | 41% of 3,500 active | HEK293 GAL4-VP16 pG5luc reporter, luciferase luminescence; scaled: DMSO wells 0%, SAHA wells 100% | shares compounds with SMARCA2 activ;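 active = activation above the solvent-only control well mean plus 3 SD, averaged across control plates, cut at about 5.2% in these data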
* marks the source's active call; other numbers are inactive results. In the library only some 4.3% were active in any assay of this set; here they are far more common.

`CN1CCN(S(=O)(=O)c2cccc(C(=O)Nc3sc4c(c3-c3nc5ccccc5[nH]3)CCCC4)c2)CC1` gave SMARCA2 activ 21*, HSF-1 act 0, Wnt bcat act -5, HSF1 inh 10, MITF TRPM1 HTS 9, SMARCA2 act conf 4 and VP16 Luc act 4.
`Cc1ccc(-n2c(C)cc(C=C(C#N)C#N)c2C)cc1` gave esBAF inh 11, SMARCA2 activ 12*, HSF-1 act 15, Wnt bcat act 25, HSF1 inh 16, MITF TRPM1 HTS 9, SMARCA2 act conf 1 and VP16 Luc act 2.
`O=C(Nc1ccccc1)Nc1nccs1` gave SMARCA2 activ 9.0*, HSF-1 act -13, HSF1 inh 2, SMARCA2 act conf 4 and VP16 Luc act 3.
For Cn1c2ccccc2c(=O)c2cc(C#Cc3ccccn3)ccc21 the results were esBAF inh 2, SMARCA2 activ 8.1*, HSF-1 act 16, Wnt bcat act 21, HSF1 inh 10, MITF TRPM1 HTS 102*, SMARCA2 act conf 21* and VP16 Luc act 5.3*.
Screening COc1ccc(/C=C2\OC(=O)c3c(OC)cccc32)cc1OC returned esBAF inh 48*, SMARCA2 activ 8.6*, HSF-1 act 76*, HSF1 inh 39, MITF TRPM1 HTS 125*, SMARCA2 act conf 22* and VP16 Luc act 14*.
CN1CCN(C(=O)C[C@H]2CC[C@@H]3[C@@H](COc4ccc(NC(=O)c5cccs5)cc4C(=O)N3C)O2)CC1 was read as esBAF inh 1.
Screening O=C(CN1C(=O)S/C(=C/c2ccc(N3CCOCC3)cc2)C1=O)N1CCOCC1 returned SMARCA2 activ -1, HSF-1 act 9, Wnt bcat act 9, HSF1 inh 1 and MITF TRPM1 HTS 28.
For C[C@@H]1CN([C@H](C)CO)C(=O)c2cccc(NC(=O)C3CC3)c2O[C@H]1CN(C)C the results were esBAF inh -4.
Cc1cccn2cc(-c3ccc(F)cc3)cc12 was read as esBAF inh 11, SMARCA2 activ 2, HSF-1 act -38, HSF1 inh -23 and MITF TRPM1 HTS 20.
CCOc1ccc(NC(=O)CN(C)C(=O)c2ccc(OCC3CCCO3)cc2)cc1OCC (stereo unspecified) was read as esBAF inh 13, SMARCA2 activ -1, HSF-1 act -6, Wnt bcat act 2, HSF1 inh 0 and MITF TRPM1 HTS 1.
Screening CNC(=O)C[C@H]1CC[C@@H]2[C@H](COc3ccc(NC(=O)c4ccc(F)c(F)c4)cc3C(=O)N2C)O1 returned esBAF inh -4.
`N#Cc1c2ccc([N+](=O)[O-])cc2[n+]([O-])n1-c1ccccc1` gave esBAF inh -24, SMARCA2 activ 8.5*, Wnt bcat act 13, MITF TRPM1 HTS -90, SMARCA2 act conf 13* and VP16 Luc act 8.9*.
`COc1nc(-c2ccccc2)nnc1-c1ccccc1` gave esBAF inh 40, SMARCA2 activ 11*, HSF-1 act inconclusive, Wnt bcat act 19, HSF1 inh 29, MITF TRPM1 HTS 26, SMARCA2 act conf 7 and VP16 Luc act 13*.
`Cc1cccc(S(=O)(=O)N2CC[C@@H]3[C@@H](CO)N(C)c4ccc(-c5ccccc5F)cc4[C@@H]32)c1` gave esBAF inh 1.
For COc1ccccc1NC(=S)N(CCCN(C)C)Cc1cc2cc3c(cc2[nH]c1=O)OCO3 the results were SMARCA2 activ 8.0*, HSF-1 act -1, Wnt bcat act 5, HSF1 inh -7, MITF TRPM1 HTS -5, SMARCA2 act conf -1 and VP16 Luc act 0.

Bioassay records deposited in PubChem BioAssay by several laboratories.
